16 compounds from PubChem BioAssay (NCATS) can be followed below.

Results filed as inconclusive are left out. A number with no mark means an inactive call. Active and inactive are the calls of the source. The call rests on the fitted dose curve; in most records, active means well fitted inhibition curve with a large enough effect; inconclusive means small, poorly fitted or top-dose-only effect; inactive means no such curve, though single readings can be large or run the other way.
On the % scale 0 is the no-effect control and ±100 the full control effect; potency means the concentration at half of the fitted maximal effect.

This assay in a line: qHTS for Inhibitors of the Aldehyde Dehydrogenase Family (ALDH1A2, ALDH1A3, ALDH2, ALDH3A1) (AID 2061307). Further: nearly all actives have a fitted effect of over 50% in size. On Potency: test system not described further here. Particulars: ALDH inhibition qHTS; series mostly up to 50.3 µM; activity change, negative = inhibition: at the top concentration.
As for `COc1ccc([N+](=O)[O-])c(S(=O)(=O)c2ccc(C)cc2)n1`, the Potency is 2.25 µM (active). `O=C(c1cccc(F)c1)N1CCCC2(CCN(C(c3ccccc3)c3ccccc3)C2)C1` (stereo unspecified): the “activity change, negative = inhibition” value is -79.3%. Take `N#Cc1ccsc1NC(=O)c1ccn(-c2ccccc2F)n1`: the Potency was 1 µM (active). On to `O=C(Nc1nncs1)c1ccn(-c2ccc(F)cc2)n1`, for which the “activity change, negative = inhibition” value is 0% [at 34.4 µM]. Regarding `N#Cc1cccc(NC(=O)N2C[C@@H]3C[C@H](C2)c2ccc(-c4ccc(OC(F)(F)F)cc4)c(=O)n2C3)c1`, the “activity change, negative = inhibition” value was -16.3% [at 34.4 µM]. `CC(=O)c1c(C)n(-c2ccccc2)c2ccc(O)cc12`: the Potency is 0.798 µM (active).

Consider `Cc1ccccc1C(=O)N1CCc2cc(-c3nc(NC(=O)CC4CCOCC4)sc3C)ccc21`, for which the Potency was 4.47 µM (active).

Turning to `COc1cccc(Nc2nc(C)c(C(=O)Nc3ccccc3)s2)c1`, the “activity change, negative = inhibition” value was -58.2% [at 34.4 µM]. Same read-out and setting: the value for `CCOc1ccc(NC(=O)Cn2c(=O)n(-c3ccccc3)c(=O)c3ccc(C(=O)NCc4ccc5c(c4)OCO5)cc32)cc1` was -39.9% [at 34.4 µM]; that for `NCC(=O)Nc1cccc(-c2nn3c(=O)cc(N4CCNCC4)nc3s2)c1` was 69.7%.

As to `Cc1cc(Br)c2c(c1)/C(=C\C(=O)c1cccs1)C(=O)N2`, the Potency was 2.52 µM (active).

Take `COc1cc(O)c(C(CC(=O)N2CC(C)CC(C)C2)c2ccc(NC(C)=O)cc2)c(OC)c1` (stereo unspecified): the Potency is 31.6 µM (active). Still for that read-out and setting: the value for `O=C(Nc1ccc(-c2nnc3n2CCCC3)cc1)Nc1ccccc1Br` was 8.91 µM (active). Take `c1ccc(Nc2cc(-c3ccoc3)ncn2)cc1`: the “activity change, negative = inhibition” value was -13%. With `O=C(CSc1nnc(-c2ccccn2)o1)Nc1ccc2c(c1)OCCO2`, the Potency is 11.3 µM (active).

For `O=C(NCCN1CCN(c2cccc(Cl)c2)CC1)Nc1ccccc1C(F)(F)F`, the “activity change, negative = inhibition” value was -60.6% [at 34.4 µM].
